Data reported in PubChem BioAssay (EPA / NIEHS).
Inconclusive results are not listed. Calls of active or inactive are those of the source. The calls were made as follows, unless noted: active = hit-call score of the fitted dose curve at least 0.9, where 1 is the maximum; inactive = score below 0.9.

Assays:
TTR (gene 7276) = assay: CCTE_GLTED_hTTR_0.125uM: CCTE's human Transthyretin (hTTR) Inhibition Assay, with 0.125uM TTR, Great Lakes Toxicology and Ecology Division (GLTED) Lab (AID 2284431);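 also: hits lower the fluorescence signal relative to DMSO baseline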
Procedure, shortened: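 Cell-free displacement of ANSA probe from 0.125uM TTR after 2 h incubation with chemical. Fluorescence read at 380 nm excitation/475 nm emission; loss of signal relative to DMSO indicates T4-site displacement.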

[1] = CCTE_Deisenroth_DEVTOX-GLR_Endo_CellCount: Viability Assessment in CCTE's DevTox GLR-Endo Assay, Deisenroth Lab (AID 2284420)
Procedure, shortened: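 RUES2-GLR pluripotent cells seeded 24 h, then differentiated 48 h in defined media with two chemical exposures 24 h apart. Nuclei counted by high-content imaging; 10-point 1 nM–200 uM series; percent change versus 0.2% DMSO.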

[2] = test system: SRY-box transcription factor 17 (SOX17) Protein Expression, Deisenroth Lab, SOX17 (gene 64321); assay: CCTE_Deisenroth_DEVTOX-GLR_Pluri_SOX17: CCTE's DevTox GLR-Pluri Assay Evaluation of SRY-box transcription factor 17 (SOX17) Protein Expression, Deisenroth Lab (AID 2284427; active = hit-call score of the fitted dose curve at least 0.9, where 1 is the maximum)
Procedure, shortened: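 RUES2-GLR pluripotent cells were induced toward endoderm over 48 h and received two compound doses 24 h apart, in a 10-point series from 1 nM to 200 uM. The percentage of SOX17+ cells among total cells was measured by high-content imaging and reported minus the 0.2% DMSO control.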

[3] = test system: SRY-box transcription factor 2 (SOX2) Protein Expression, Deisenroth Lab, SOX2 (gene 6657); assay: CCTE_Deisenroth_DEVTOX-GLR_Pluri_SOX2: CCTE's DevTox GLR-Pluri Assay Evaluation of SRY-box transcription factor 2 (SOX2) Protein Expression, Deisenroth Lab (AID 2284428)
Description: CCTE_Deisenroth_DEVTOX-GLR_Pluri assay is a cell-based, multiplex-readout assay that uses RUES2-GLR, a human pluripotent cell line, with measurements taken at 48 hours after chemical dosing in a 384-well microplateCCTE_Deisenroth_DEVTOX-GLR_Pluri_SOX2 is 1 of 4 assay components calculated from the CCTE_Deisenroth_DEVTOX-GLR_Pluri assay and it measures an the percentage of cells in an pluripotent state. Using a type of inducible fluorescent protein reporter, gain-of-signal activity can be used to understand changes in gene expression with fluorescent microscopy. The percentage of SOX2+ cells are determined by calculating the number of SOX2+ cells divided by the cell count. To generalize the intended target to other relatable targets, this assay component is annotated to the transcription factor intended target family, where the subfamily is SRY-related HMG-box.Data from the assay component CCTE_Deisenroth_DEVTOX-GLR_Pluri_SOX2 was analyzed as 1 assay endpoint. The endpoint is the percent change in the SOX2+ cell population relative to the 0.2% DMSO control in the CCTE_Deisenroth_DEVTOX-GLR_Pluri assay. Furthermore, this assay endpoint can be referred to as a primary readout, because this assay has produced multiple assay endpoints where this one serves as a measure of […].
All assay protocols are aligned to the DevTox GLR-Endo assay workflow. […]

[4] = test system: Brachyury (BRA) Protein Expression, Deisenroth Lab, TBXT (gene 6862); assay: CCTE_Deisenroth_DEVTOX-GLR_Pluri_BRA: CCTE's DevTox GLR-Pluri Assay Evaluation of Brachyury (BRA) Protein Expression, Deisenroth Lab (AID 2284429; active = hit-call score of the fitted dose curve at least 0.9, where 1 is the maximum)
Procedure, shortened: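 RUES2-GLR reporter line; 48 h mesoderm differentiation; two exposures, 24 h apart; 1 nM - 200 uM, 10 points; nuclear stain, high-content imaging, 5 fields/well; endpoint = %BRA+ cells of total count minus 0.2% DMSO; n=4.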

[5] = CCTE_Deisenroth_DEVTOX-GLR_Pluri_CellCount: Viability Assessment in CCTE's DevTox GLR-Pluri Assay Evaluation of Total Cell Counts, Deisenroth Lab (AID 2284430)
Procedure, shortened: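 Cytotoxicity readout: fluorescent nuclei counts by high-content imaging, expressed as percent change relative to 0.2% DMSO. Human RUES2-GLR pluripotent line differentiated 48 h, dosed twice at 24-h intervals across 1 nM - 200 uM (10 points).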

[6] = test system: Brachyury (BRA) Protein Expression, TBXT (gene 6862); assay: CCTE_Deisenroth_DEVTOX-GLR_Endo_BRA: CCTE's DevTox GLR-Endo Assay Evaluation of Brachyury (BRA) Protein Expression, Deisenroth Lab (AID 2284417)
Procedure, shortened: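 RUES2-GLR pluripotent cells differentiated 48 h with two chemical exposures 24 h apart, 10-point range 1 nM - 200 uM. Percentage of BRA+ cells per total count by high-content imaging, minus 0.2% DMSO control.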

In the case of `CCCCCCCCOS(=O)(=O)O`, the AC50 (TTR (gene 7276)) is reported as 10.6 µM (active).

For `CC(C)Cc1ccc(C(C)C(=O)O)cc1` (centres undefined), the outcome [1] was “inactive”, the outcome [2] was “inactive” and the outcome [3] was “inactive”. The outcome [4] was “inactive” and the outcome [5] was “inactive”.

For `CCCCCCCCOC(=O)c1ccc(O)cc1`, the AC50 (TTR (gene 7276)) was 2.77 µM (active).

In the case of `CCCCCCCCCOS(=O)(=O)O`, the AC50 (TTR (gene 7276)) is reported as 8.43 µM (active).

For `CCCCCCCCCCCCOCCOS(=O)(=O)O`, the AC50 (TTR (gene 7276)) was 6.09 µM (active).

In the case of `O=S(=O)(O)c1cc(S(=O)(=O)O)c2c(N=Nc3ccccc3)c(O)ccc2c1`, the AC50 (TTR (gene 7276)) is reported as 12 µM (active).

In the case of `O=c1cc(-c2ccc(O)cc2)oc2cc(O)cc(O)c12`, the AC50 (TTR (gene 7276)) is reported as 0.035 µM (active).

For `O=C(O)c1ccccc1O`, the outcome [6] was “inactive”, the outcome [1] was “inactive” and the outcome [2] was “inactive”. The outcome [3] was “inactive”, the outcome [4] was “inactive” and the outcome [5] was “inactive”.

For `CCCCCCOc1ccc(O)cc1`, the AC50 (TTR (gene 7276)) was 3.47 µM (active).

In the case of `C#C[C@]1(O)CC[C@H]2[C@@H]3CCc4cc(O)ccc4[C@H]3CC[C@@]21C`, the AC50 (TTR (gene 7276)) is reported as 2.73 µM (active).
